Data on 95 compounds can be found in PubChem BioAssay AID2073 (Sanford-Burnham Center for Chemical Genomics, 2009).

The assay has as its target Voltage-dependent N-type calcium channel subunit alpha-1B (Homo sapiens) (UniProt Q00975). Nature of the assay: inhibitors of Mint1-CaV2.2 protein interaction, biochemical, HTRF (AID 2073). As to conditions: at 20 µM, stronger effect = higher value. (Time-resolved FRET reads energy transfer from a long-lived donor to a nearby acceptor.)
Setting [1] is: measured here: average of repeat tests.

The whole screen tested about 290,000 compounds, of which about 570 (0.2%) were called active. Another 1% or so got no clear call; they are omitted. Cut-off read from the data, not from the text of the source: active = inhibition mostly above about 51% (no sharp cut-off); inconclusive = no clear call, values can overlap the other calls; inactive = mostly below about 53%. Only a selection was taken, and actives are over-represented in it overall.

Sequence of Voltage-dependent N-type calcium channel subunit alpha-1B (Homo sapiens) (Q00975 whole entry, looked up): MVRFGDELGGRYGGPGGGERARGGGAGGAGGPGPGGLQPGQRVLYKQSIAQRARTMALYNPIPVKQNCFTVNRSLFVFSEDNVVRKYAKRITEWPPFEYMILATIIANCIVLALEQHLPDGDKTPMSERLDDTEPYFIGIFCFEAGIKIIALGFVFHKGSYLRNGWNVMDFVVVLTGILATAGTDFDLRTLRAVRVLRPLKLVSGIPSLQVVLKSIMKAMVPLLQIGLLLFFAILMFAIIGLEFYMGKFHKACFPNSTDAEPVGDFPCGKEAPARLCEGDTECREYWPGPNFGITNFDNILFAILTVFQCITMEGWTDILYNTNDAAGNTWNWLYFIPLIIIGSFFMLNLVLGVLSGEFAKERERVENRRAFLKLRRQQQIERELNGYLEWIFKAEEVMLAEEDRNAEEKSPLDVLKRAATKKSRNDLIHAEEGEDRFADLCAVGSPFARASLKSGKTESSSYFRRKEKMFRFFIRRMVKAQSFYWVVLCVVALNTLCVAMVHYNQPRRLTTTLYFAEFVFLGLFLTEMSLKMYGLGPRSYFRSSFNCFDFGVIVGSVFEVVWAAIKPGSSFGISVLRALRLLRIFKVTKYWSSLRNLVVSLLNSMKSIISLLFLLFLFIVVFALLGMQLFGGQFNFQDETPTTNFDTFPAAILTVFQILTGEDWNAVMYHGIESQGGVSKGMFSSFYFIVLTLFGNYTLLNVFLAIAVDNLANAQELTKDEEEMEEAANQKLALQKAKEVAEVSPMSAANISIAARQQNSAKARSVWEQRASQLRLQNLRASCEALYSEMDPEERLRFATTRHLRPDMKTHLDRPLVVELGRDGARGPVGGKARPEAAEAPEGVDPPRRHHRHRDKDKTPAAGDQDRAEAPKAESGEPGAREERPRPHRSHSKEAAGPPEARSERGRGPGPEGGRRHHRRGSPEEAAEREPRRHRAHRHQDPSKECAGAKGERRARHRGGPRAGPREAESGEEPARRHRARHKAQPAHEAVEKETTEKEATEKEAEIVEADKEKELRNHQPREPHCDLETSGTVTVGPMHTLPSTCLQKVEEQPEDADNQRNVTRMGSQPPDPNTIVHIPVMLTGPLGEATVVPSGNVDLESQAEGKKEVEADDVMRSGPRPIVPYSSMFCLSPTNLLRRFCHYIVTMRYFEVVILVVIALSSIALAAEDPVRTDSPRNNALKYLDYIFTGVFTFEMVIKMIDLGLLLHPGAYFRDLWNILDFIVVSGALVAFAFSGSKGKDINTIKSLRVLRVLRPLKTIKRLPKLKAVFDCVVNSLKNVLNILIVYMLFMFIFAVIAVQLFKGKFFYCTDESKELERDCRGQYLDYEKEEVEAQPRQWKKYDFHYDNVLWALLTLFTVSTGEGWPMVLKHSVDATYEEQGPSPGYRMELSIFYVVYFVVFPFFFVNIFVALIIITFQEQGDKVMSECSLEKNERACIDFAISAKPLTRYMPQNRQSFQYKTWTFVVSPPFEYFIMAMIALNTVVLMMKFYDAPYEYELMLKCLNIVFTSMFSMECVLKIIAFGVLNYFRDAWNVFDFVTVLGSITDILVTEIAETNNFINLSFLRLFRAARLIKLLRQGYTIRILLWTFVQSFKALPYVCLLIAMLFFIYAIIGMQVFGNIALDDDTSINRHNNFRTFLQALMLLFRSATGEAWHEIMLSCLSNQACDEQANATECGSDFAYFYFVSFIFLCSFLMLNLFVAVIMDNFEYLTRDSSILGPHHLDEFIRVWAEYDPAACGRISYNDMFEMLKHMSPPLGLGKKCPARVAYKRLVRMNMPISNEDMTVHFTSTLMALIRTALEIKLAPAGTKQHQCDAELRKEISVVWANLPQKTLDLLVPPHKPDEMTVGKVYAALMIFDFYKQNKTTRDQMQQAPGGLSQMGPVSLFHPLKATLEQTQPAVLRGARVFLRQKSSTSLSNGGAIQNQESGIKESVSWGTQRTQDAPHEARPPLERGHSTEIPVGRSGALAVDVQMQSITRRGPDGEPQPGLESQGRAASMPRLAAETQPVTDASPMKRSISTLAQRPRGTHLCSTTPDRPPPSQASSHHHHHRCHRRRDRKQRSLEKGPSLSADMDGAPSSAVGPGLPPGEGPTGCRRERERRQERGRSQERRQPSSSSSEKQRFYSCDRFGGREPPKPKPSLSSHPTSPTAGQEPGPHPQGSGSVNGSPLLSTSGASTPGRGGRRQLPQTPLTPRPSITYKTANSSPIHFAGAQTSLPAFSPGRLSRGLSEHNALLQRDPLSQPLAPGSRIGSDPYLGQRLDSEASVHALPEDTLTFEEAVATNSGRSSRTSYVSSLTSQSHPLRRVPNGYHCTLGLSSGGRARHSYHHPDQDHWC

A word on the inhibition: it is the change of the read-out against control, counted positive when it falls. On to `c1ccc2c(c1)CCN(c1nc3ccccc3n3cnnc13)C2`, for which the inhibition was 3.9% (inactive).

As for `COc1ccc(NC(=O)c2c3c(nc4ccccc24)CCC3)cc1S(=O)(=O)N1CCOCC1`, the inhibition is 59.4% (inactive). In addition, the inhibition under setting [1] was 41.1%.

Turning to `O=C(CCN1C(=O)S/C(=C\c2ccccc2)C1=O)Nc1ccc(S(=O)(=O)Nc2nccs2)cc1`, the inhibition was -6.5% (inactive).

With `COc1ccc(/C=C/C(=O)NC(=S)Nc2cc3oc4ccccc4c3cc2OC)cc1`, the inhibition was 0.7% (inactive).

Regarding `Cc1ccc(N(C(=O)c2ccco2)C(C(=O)NC2CCCC2)c2cccnc2)cc1` (stereo not given), the inhibition is -0.3% (inactive).

With `NC(=O)CCC(NS(=O)(=O)c1ccc(Cl)cc1)C(=O)NCc1ccccc1` (stereo not given), the inhibition was -16.2% (inactive).

Regarding `COc1cc(C2Nc3cccc4cccc(c34)N2)ccc1OC(C)=O`, the inhibition is 74.4% (inactive). In addition, the inhibition under setting [1] amounted to -13.1%.

In the case of `COc1cc(CN(C(=O)c2ccco2)C2CCS(=O)(=O)C2)cc(OC)c1OC` (stereo not given), the inhibition is 11.2% (inactive).

Turning to `O=c1cc(O)c2sc(Nc3ccc(F)c(Cl)c3)nc2[nH]1`, the inhibition is 86.3% (active).

As to `NNC(=O)c1oc2nc(-c3ccccc3)cc(-c3ccccc3)c2c1N`, the inhibition was 18.4% (inactive).

Consider `CCC(C)(C)n1nnnc1C(c1cc2ccc(OC)cc2[nH]c1=O)N1CCc2ccccc21` (stereo not given), for which the inhibition is 19.3% (inactive).

For `O=C(Nc1cccc(Cl)c1)Nc1nnc(-c2ccncc2)s1`, the inhibition was 56.2% (active).

As for `CCn1ncc(C2=NOC(C(=O)N3CCC(C(N)=O)CC3)C2)c1C` (stereo not given), the inhibition is 2.8% (inactive).

Take `Cc1ccc(N2C(=O)N3[C@H](c4ccc(F)cc4)[C@@H]4C(=O)N(C5CCCCC5)C(=O)[C@@H]4[C@]3(C)C2=O)cc1`: the inhibition was 3.5% (inactive).

As to `Nc1c(C(=O)N/N=C/c2cccnc2)oc2nc(-c3ccco3)cc(-c3ccco3)c12`, the inhibition was 44.8% (inactive).

Turning to `O=C(COC(=O)c1ccc(O)cc1)Nc1cccc(S(=O)(=O)NC2=NCCCCC2)c1`, the inhibition is -9.8% (inactive).

Regarding `CC(C)OC(=O)c1cc2c(ccn2-c2ccc(F)cc2)n1CC(=O)N1CCN(C(=O)c2ccco2)CC1`, the inhibition was 40.4% (inactive).

Turning to `CCn1cc(C(=O)O)c(=O)c2cc(F)c(N/N=C/c3ccccc3[N+](=O)[O-])cc21`, the inhibition was 58.8% (active).

In the case of `CN1CCN(c2c(F)cc3c(=O)c(C(=O)O)cn4c3c2SCC4)CC1`, the inhibition is 53.3% (active).

Take `CC(=O)Nc1ccc(S(=O)(=O)N2CCOCC2)cc1`: the inhibition was 11.4% (inactive).

Take `O=C(Nc1ccc(S(=O)(=O)Nc2nccs2)cc1)c1ccc(F)cc1`: the inhibition is 11.1% (inactive).

`O=C(Nc1ccccc1C(=O)O)c1ccc2c(c1)C(=O)N(c1cccc([N+](=O)[O-])c1)C2=O`: the inhibition is 11.2% (inactive).

As for `O=C(Nc1ccc2oc(-c3ccccc3Cl)nc2c1)c1ncn[nH]1`, the inhibition is 28.3% (inactive).

For the compound `NNC(=O)c1oc2nc(-c3ccco3)cc(-c3ccco3)c2c1N`, the inhibition is 59.1% (active).

For `CCOc1ccc(NC(=S)Nc2cccc3cnccc23)cc1`, the inhibition was 27% (inactive).

For `COc1ccc2nc(-c3ccccc3)[nH]c2c1`, the inhibition was 11.7% (inactive).

Regarding `COc1ccc(-n2nc(C(=O)NCC(=O)NCc3ccc(F)cc3)c3ccccc3c2=O)cc1`, the inhibition was 8.9% (inactive).

Regarding `Cc1ccc(-c2[nH]c(-c3ccc(C(=O)O)cc3)nc2-c2ccccc2)cc1`, the inhibition was 47.8% (inactive).

As for `Cc1ccn2c(Nc3ccccc3C)c(-c3ccccn3)nc2c1`, the inhibition was 15% (inactive).

With `COc1ccc(-c2cc(-c3ccco3)[nH]c(=O)c2C#N)cc1`, the inhibition is 24.8% (inactive).

In the case of `Cc1cccc(C)c1N1C(=O)CC(N(O)c2ccccc2)C1=O` (stereo not given), the inhibition is 4.8% (inactive).

As for `COc1ccccc1CC(=O)Nc1cc(OC)c(NC(=O)c2ccccc2)cc1OC`, the inhibition is -5.3% (inactive).

For `COCCCN=C1NN=C(c2cc(C)n(Cc3ccco3)c2C)CS1`, the inhibition was 24.8% (inactive).

Turning to `CNc1ccc(Br)cc(C(=O)/C=C/c2ccc(Cl)cc2Cl)c1=O`, the inhibition was 52.7% (active).

On to `Nc1ccc2nc(-c3cc(Cl)c(N)c(Cl)c3)[nH]c2c1`, for which the inhibition was 39.9% (inactive).

For the compound `COc1cc2c(cc1NC(=S)NC(=O)/C=C/c1ccco1)oc1ccccc12`, the inhibition is 53.2% (active).

For the compound `Cc1ccc(NC(=O)Nc2nnc(-c3ccncc3)s2)cc1C`, the inhibition was 76.4% (active).

Turning to `O=C(NNc1nc(-c2ccccc2)cs1)c1ccc(F)cc1`, the inhibition was 60% (inactive). For the same compound, the inhibition under setting [1] turned out to be -6.1%.

On to `NS(=O)(=O)c1ccc(N=Nc2c(O)ccc3ccccc23)cc1`, for which the inhibition is 64.4% (active).

On to `CCc1nc(NCCN2CCOCC2)c(C#N)c2c1CCCC2`, for which the inhibition was 9.8% (inactive).

For `CCCn1c(O)c(C=Nc2ccccc2)sc1=S`, the inhibition was 35.6% (inactive).

For `O=S(=O)(c1ccc(Cl)cc1)N1CCCCCC1`, the inhibition is 13.9% (inactive).

Take `O=S(=O)(Cc1ccccc1)N1CCN(c2ncccn2)CC1`: the inhibition was 7.7% (inactive).

Regarding `C(=C\c1nc2ccccc2[nH]1)/c1ccccc1`, the inhibition is 5.8% (inactive).

As for `COc1cc(CNc2ccc3[nH]c(=O)[nH]c3c2)cc(Br)c1OCC(=O)NC(C)(C)C`, the inhibition was -33% (inactive).

Turning to `CC1CN=C(Nc2cccc(S(=O)(=O)N(C)C)c2)S1` (stereo not given), the inhibition is -0.9% (inactive).

On to `N#Cc1c(-c2ccco2)cc(-c2ccccc2)[nH]c1=O`, for which the inhibition was 48.2% (inactive).

With `CCCCCC(=O)N(O)C1CC(=O)N(c2ccccc2)C1=O` (stereo not given), the inhibition is 44.4% (inactive).

With `Cc1ccc(Nc2nc(-c3ccc(S(=O)(=O)N4CCCC4)cc3)cs2)cc1C`, the inhibition was 36.3% (inactive).

For `O=C(COC(=O)/C=C/c1ccc(F)cc1)NCc1ccco1`, the inhibition is 8.8% (inactive).

Take `CCOc1ccc(C(=O)NC(=S)NCCCN2CCOCC2)cc1`: the inhibition is -2.3% (inactive).

On to `CCCSc1nc(N2CCOCC2)c2c(c1C#N)CC(C)(C)SC2`, for which the inhibition was 0.4% (inactive).

On to `CC(C)NC(=O)C1(S(=O)(=O)c2ccccc2)CC=CC1`, for which the inhibition was 4.8% (inactive).

On to `CN(c1ccccc1)c1ccc(/C=C(\CCC(=O)O)c2nc3ccccc3s2)cc1[N+](=O)[O-]`, for which the inhibition was 54.7% (active).

In the case of `O=C(/C=C/Nc1ccccc1)c1ccccc1`, the inhibition is -0.7% (inactive).

`CCOC(=O)CNc1nc(Cl)nc(N2CCCCC2)n1`: the inhibition was 6.2% (inactive).

On to `O=C(Nc1ccc(N2CCOCC2)cc1)Nc1ccc2nc(-c3ccco3)c(-c3ccco3)nc2c1`, for which the inhibition is 48.8% (inactive).

Take `CC(C)Oc1ccc(/C=C(\NC(=O)/C=C/c2ccco2)C(=O)NCCc2nc3ccccc3[nH]2)cc1`: the inhibition was 9.4% (inactive).

With `C/C(=N\NC(=O)c1cccs1)c1ccc(C(=O)O)s1`, the inhibition is 12.5% (inactive).

With `CCCC(=O)c1cc2cc(Cl)ccc2oc1=O`, the inhibition is -2.8% (inactive).

As to `COc1ccccc1OCC(=O)N/N=C/C=C/c1ccc([N+](=O)[O-])o1`, the inhibition is 54.5% (active).

In the case of `O=C1N=C(N2CCN(c3ccccc3)CC2)S/C1=C\c1ccco1`, the inhibition is 37.7% (inactive).

As to `C=CCOc1ccc(/C=C2\SC(N)=NC2=O)cc1OC`, the inhibition is 10.2% (inactive).

With `CCOC(=O)C1=C(C)NC(=O)NC1c1ccc(Cl)cc1Cl` (stereo not given), the inhibition was -3.7% (inactive).

Turning to `Cc1cc(N)n2nc(C(F)(F)F)nc2n1`, the inhibition is -3.1% (inactive).

Regarding `Cc1cc(C)c2c(=O)n(CC(=O)Nc3ccc(Cl)cc3)sc2n1`, the inhibition was 23.2% (inactive).

As to `O=C(CC1C(=O)NCCN1Cc1cccc(F)c1)NCCCOc1cccnc1` (stereo not given), the inhibition is 0.9% (inactive).

As for `CC(=O)Nc1ccc(/C=N/Nc2ccc(C(=O)c3c(C)cc4ccccn34)cc2[N+](=O)[O-])cc1`, the inhibition was 50.4% (inactive). Further, under setting [1], the inhibition was 29.6%.

With `COc1cccc(-c2nn(-c3ccccc3)cc2C(=O)O)c1`, the inhibition was 1.6% (inactive).

For the compound `CCc1nnc(NC(=O)C2CC(=O)N(c3ccc4c(c3)OCCO4)C2)s1` (stereo not given), the inhibition was 3% (inactive).

In the case of `O=c1c2c([N+](=O)[O-])cc([N+](=O)[O-])cc2sn1Cc1ccccc1`, the inhibition was 43.2% (inactive).

Turning to `COc1ccc(S(=O)(=O)Nc2ccccc2Cl)cc1NC(C)=O`, the inhibition was 1.4% (inactive).

For the compound `CSc1nc(-c2ccco2)cc(-c2ccccc2)c1C#N`, the inhibition was 15.4% (inactive).

Turning to `O=C(Nc1cccc(S(=O)(=O)NC2=NCCCCC2)c1)c1cc(-c2ccco2)nc2ccccc12`, the inhibition is 40.5% (inactive).

Regarding `O=C(COC(=O)c1cnccn1)Nc1ccc(Cl)cc1`, the inhibition is 3.8% (inactive).

For `NC(=O)c1ccc2nc(-c3ccccc3)c(-c3ccccc3)nc2c1`, the inhibition is 4.7% (inactive).

`O=C(N/N=C/c1sc(N2CCOCC2)nc1-c1ccccc1)c1cccc(S(=O)(=O)N2CCOCC2)c1`: the inhibition is 21.2% (inactive).

For `COc1cc(OC)c(C2CC(=O)N3CN(c4ccc(C)cc4)CSC3=C2C#N)cc1OC` (stereo not given), the inhibition is 65.7% (inactive). The inhibition under setting [1] was 14.9%.

With `COc1ccc(/C=C2/SC(=O)N(CCC(=O)Nc3ccc(S(=O)(=O)Nc4nccs4)cc3)C2=O)cc1`, the inhibition is 53% (active).

As for `Cc1ccccc1NC1=C(Cl)C(=O)OC1NC(=O)c1ccccc1` (stereo not given), the inhibition was -0.5% (inactive).

`CC(=O)c1ccc(N2CCN(C(=O)c3ccc(Cl)c(NC4=NC5CS(=O)(=O)CC5S4)c3)CC2)cc1` (stereo not given): the inhibition is 3.4% (inactive).

As for `Cc1ccc(NC(=O)CN2C(=O)S/C(=C\c3ccc(-c4cccc(C(=O)O)c4C)o3)C2=O)cc1`, the inhibition is 7.6% (inactive).

Regarding `O=C(COC(=O)c1cccs1)NCc1ccco1`, the inhibition is -0.7% (inactive).

As to `CCCn1c(SCC(=O)N2c3ccc(F)cc3CCC2C)nnc1-c1ccccn1` (stereo not given), the inhibition was 7% (inactive).

Regarding `O=C1CSC(c2ccccc2)N1c1nnc(C23CC4CC(CC(C4)C2)C3)s1` (stereo not given), the inhibition is 1.5% (inactive).

For `Nc1cc([N+](=O)[O-])ccc1O`, the inhibition was 2.9% (inactive).

For `O=C(/C=C/c1ccccc1)Nc1nc(-c2ccncc2)cs1`, the inhibition was 54.1% (active).

Regarding `CCOC(=O)c1ccc(-n2cncn2)nc1`, the inhibition is -2.2% (inactive).

Regarding `O=C(O)C1Nc2c(Cl)cc(Cl)cc2C2C=CCC12` (stereo not given), the inhibition was 51.5% (active).

For `Cc1cc(-c2cc(C(=O)O)c3ccccc3n2)c(C)s1`, the inhibition was 9.2% (inactive).

Turning to `COc1ccc(OC)c(NC(=O)c2c(NC(=O)CCC(=O)O)sc3c2CCCCC3)c1`, the inhibition is 65.1% (active).

`Fc1ccc(N=c2ssnc2Cl)c(F)c1`: the inhibition is 91.2% (active).

As for `CC(=O)c1sc(NC(=O)CCN2C(=O)c3ccccc3C2=O)nc1C`, the inhibition was 14.5% (inactive).

Take `Cc1nc2c(c(=O)n1Cc1ccco1)c1nc3ccccc3nc1n2Cc1ccccc1`: the inhibition is 50.6% (active).

On to `COc1ccc(C(=O)/C=C/C(=O)N(CC(=O)NC2CCCCC2)Cc2ccccc2OC)c(O)c1`, for which the inhibition is 11.5% (inactive).
